In PubChem BioAssay AID720728 (Molecular Libraries Program, Specialized Chemistry Center, …, 2013):
Calls of active or inactive are those of the source. No rule for the calls is given here.

Assay: mitochondrial permeability transition pore blockers, isolated mitochondria – biochemical, dry powder samples, uHTS hits, dose response (AID 720728)
Details: calcium retention capacity

CRC/CRC0 ratio at 50 uM (fold over control, higher = inhibition), active:
COc1cc(NC(=O)c2cc(-c3cccc(O)c3)on2)cc(OC)c1OC 1.93 fold
CN(C)CCCN1c2ccccc2Sc2ccc(Cl)cc21 1.97 fold
CNCCC=C1c2ccccc2CCc2ccccc21 1.66 fold
Cc1ccc2nc(N(CCCN(C)C)C(=O)CCc3ccccc3)sc2c1 1.61 fold
CC(C)(C)c1ccccc1OCCCCCNCCO 1.82 fold
CC1CCCN(CCC(=O)c2ccc(Br)cc2)C1 (stereo unspecified) 2.73 fold
COCCCNCCCOc1ccc(Cl)cc1C(C)(C)C 2.13 fold
COC(=O)c1c(NC(=O)C2CCCCC2)sc2c1CC(C)(C)NC2(C)C 2.05 fold
CN1CCC[C@@H]1CCO[C@](C)(c1ccccc1)c1ccc(Cl)cc1 1.81 fold
C=CCNCCCOc1ccc(C)cc1Br 1.53 fold
COc1cc(CNCCO)cc(Cl)c1OCc1ccccc1Cl 1.81 fold
